The structures appear in SMILES notation. Records with an inconclusive call do not appear. Unmarked numbers belong to inactive results. Active and inactive are the calls of the source. Calls come from the whole dose curve; as a rule, active = well fitted curve in the direction sought with a large enough effect; inconclusive = small, poorly fitted or top-dose-only effect, or effect the other way, or another doubt; inactive = no such curve, though single readings can be large or run the other way.

The test is described as follows: Confirmatory redox qHTS assay for identification of artifact compounds. The following applies: Amplex Red/HRP redox cycling with DTT, fluorescence; series mostly up to 39 µM. From the text: PI: Alexander Tropsha Ph.D. UNC Eshelman School of Pharmacy University of North Carolina, Chapel Hill, North Carolina Hits from high-throughput screening (HTS) of chemical libraries are often false positives due to their interference with the assay detection technology. In response to this problem, we generated the largest publicly available library of chemical liabilities and developed a free webtool to predict HTS artifacts, both of which are described herein. More specifically, we generated, curated, and integrated HTS datasets for thiol reactivity, redox activity, and luciferase (firefly and nano) activity. Using these curated datasets, we developed and validated several Quantitative Structure-Interference Relationship (QSIR) models to predict nuisance behavior. […] These models were employed for virtual profiling of the National Center for Advancing Translational Science's (NCATS) in-house library, and 256 compounds for each assay were selected for the experimental validation of nuisance behavior. The BA for these external predictions ranged from 58 to 78% for compounds within the applicability domains of the models. […] The models developed in this study, along with aggregation models previously developed by our group (SCAM Detective) were implemented in "Liability Predictor," an online tool which may be used as part of chemical library design or for triaging HTS hits. Both the models and the curated datasets are publicly available at https://liability.mml.unc.edu/.
PROTOCOL TABLE SEQUENCE No. (e.g., 1, 2, 3, etc.); […] (e.g., Cells, Incubation, Reagent, etc.); VALUE; DESCRIPTION. 1; Reagent; 3 uL; Amplex Red and HRP mixture. 2; Compounds and control; 16 nL; Kalypsis pin tool (Wako USA) equipped with a 1536-well pin head. 3; Incubation; 15 min. 4; Reagent; 1 uL; […]. 5; Incubation; 30 min. 6; Detection; Fluorescence, ViewLux microplate reader, 525 nm excitation, 598 nm emission. NOTES (numbers refer to Sequence numbers above) 1. 3 uL of a mixture containing Amplex Red (25 uM final concentration) and horseradish peroxidase (HRP; 250 mU/mL final concentration) in assay buffer (HBSS) was dispensed into all wells of a 1536-well assay plate (solid-bottom black plate; Greiner Bio One, Monroe, NC). 2. […] 3. 15 min. incubation at room temperature protected from light. 4. 1 uL of DTT (prepared fresh; final concentration 250 uM) was dispensed for a final assay volume of 4 uL. 5. Plates were centrifuged (121xg, 15 seconds) and incubated for 30 minutes at room temperature protected from light. 6. Samples were read for fluorescence (Ex/Em = 525(20)/598(25) nm) on a ViewLux CCD imager (PerkinElmer). Data were normalized to DMSO (0% activity) and DA3003 (10 uM final concentration; 100% activity) and the resulting percent inhibition data were fitted to a 4-parameter Hill equation using NCATS in-house software.
With `CCOC(=O)Cc1cccc(-c2cc(CCCCCCc3ccc(O[C@H]4O[C@H](COC(C)=O)[C@@H](OC(C)=O)[C@H](OC(C)=O)[C@@H]4OC(C)=O)c(-c4cccc(CC(=O)OCC)c4)c3)ccc2O[C@H]2O[C@H](COC(C)=O)[C@@H](OC(C)=O)[C@H](OC(C)=O)[C@@H]2OC(C)=O)c1`, the result was inactive.
Still for that read-out and setting: in the case of `CC(N)(C(=O)O)c1ccc(S(=O)(=O)O)cc1` (stereo not given) it was “inactive”.
Still for that read-out and setting: to `CNC(=O)c1ccc(Nc2nnc(-c3ccc(C)c(S(=O)(=O)N4CCOCC4)c3)c3ccccc23)cc1` belongs “inactive”; to `CC(C)C[C@H](NC(=O)[C@@H](Cc1c[nH]c2ccccc12)NC(=O)[C@H](Cc1ccc(O)cc1)NC(=O)[C@H](CO)NC(=O)[C@H](Cc1c[nH]c2ccccc12)NC(=O)[C@H](Cc1cnc[nH]1)NC(=O)[C@@H]1CCC(=O)N1)C(=O)N[C@@H](CCCN=C(N)N)C(=O)N1CCC[C@H]1C(=O)NCC(N)=O`, “inactive”; to `CC(O)COCC1OC2OC3C(COCC(C)O)OC(OC4C(COCC(C)O)OC(OC5C(COCC(C)O)OC(OC6C(COCC(C)O)OC(OC7C(COCC(C)O)OC(OC8C(COCC(C)O)OC(OC1C(OCC(C)O)C2OCC(C)O)C(OCC(C)O)C8OCC(C)O)C(OCC(C)O)C7OCC(C)O)C(OCC(C)O)C6OCC(C)O)C(OCC(C)O)C5OCC(C)O)C(OCC(C)O)C4OCC(C)O)C(OCC(C)O)C3OCC(C)O` (stereo not given), “inactive”.
In the case of `CCOC(=O)C(=O)NCC(c1cccnc1)N1CCN(c2ccccc2)CC1` (stereo not given), the molecule was classed as inactive.
Same read-out and setting: in the case of `COc1ccc(C(=O)Nc2nc3c(s2)CCCC3)cc1Cl` it was “inactive”.
The same measure, in the same setting: to `CCOc1ccc(Cn2c(=O)sc3ccccc32)cc1` belongs “inactive”.
Turning to `CCOC(=O)c1ccccc1NC(=O)Cn1c(=O)n(-c2cccc(C)c2)c(=O)c2c1c1cc(C)ccc1n2C`, the outcome was inactive.
Still for that read-out and setting: in the case of `CN(C(=O)CSc1nc2ccc(NC(=O)c3cccs3)cc2s1)c1ccccc1` it was “inactive”; in that of `C[C@@H]1CC2C3CCC4=CC(=O)C=C[C@]4(C)[C@@]3(F)C(O)C[C@]2(C)[C@@]1(O)C(=O)COC(=O)c1cccc(S(=O)(=O)O)c1` (stereo not given in full), “inactive”.
`COC(=O)c1c(OCc2ccccn2)cc(=O)n2c1CCN(C(=O)c1n[nH]c3c1CCCC3)CC2`: the outcome was inactive.
On the same count and under the same terms, to `CC(=O)N1CCC(C(=O)Nc2nnc(C(C)C)s2)CC1` belongs “inactive”; to `O=C1c2ccccc2C(=O)N1c1ccc2ncccc2c1`, “inactive”.
`O=C(Nc1cc2c(cc1C(=O)c1ccccc1Cl)OCCO2)c1ccc(Br)cc1`: the call was inactive.
Regarding `CCOc1ccc(C[C@H]2NC(=O)CCSSC[C@@H](C(=O)N3CCC[C@H]3C(=O)N[C@@H](CCCN)C(=O)NCC(N)=O)NC(=O)[C@H](CC(N)=O)NC(=O)[C@H]([C@@H](C)O)NC(=O)[C@H]([C@@H](C)CC)NC2=O)cc1`, the outcome was inactive.
Consider `CC(C)c1nn2c(=O)cc(COC(=O)c3cccc(NC(=O)COc4ccc(F)cc4)c3)nc2s1`, for which the outcome was inactive.
Same read-out and setting: in the case of `O=C1c2ccccc2C(=O)N1c1cnc2ccccc2c1` it was “inactive”.
As for `CCCCCC(O)/C=C/C=C\CCCCCCCC(=O)O` (stereo not given), the redox activity vs DA3003 is -1.07% [at 0.303 µM].
Turning to `CCCCN1C(=O)c2[nH]nc(-c3ccccc3O)c2C1c1ccc(C(C)(C)C)cc1` (stereo not given), the result was inactive.
Still for that read-out and setting: to `C=C[C@@H]1C[C@@H](C=C)OP(=O)(O[C@@H](C=C)[C@@H](C)C(=O)OC)O1` (stereo not given in full) belongs “inactive”.
`CC1(C)CC(=O)c2cc(C(=O)NCCc3ccccc3)c(=O)[nH]c2C1`: the result was inactive.
The same measure, in the same setting: to `COc1ccc(Cn2c(C(=O)O)c(CNC3CCCC3)c3ccc(C)cc32)cc1` belongs “inactive”; to `CC(NC(=O)CSc1nc(-c2ccccc2F)nc2cc(=O)[nH]n12)c1nc2ccccc2n1C` (stereo not given), “inactive”.
For the molecule `O=C(Nc1cccc(Br)c1)N1CCC(CN2CCCCC2)CC1`, the result was inactive.
`Cc1ccc(-n2ncc(C(=O)N3CCN(c4ccccn4)CC3)c2C2CCN(C(=O)OC(C)(C)C)CC2)cc1C`: the molecule was called inactive.
Take `COc1ccc(NC(=O)Nc2cccc(-c3noc(C)n3)c2)cc1`: the molecule was called inactive.
The same measure, in the same setting: in the case of `COc1cc2c(NC3CCN(C(C)C)CC3)nc(N3CCCN(c4ccccc4)CC3)nc2cc1OCCCN1CCCCC1` it was “inactive”.
Still for that read-out and setting: in the case of `O=C(NCCSc1c(-c2ccc(Br)cc2)[nH]c2ccccc12)c1ccc(S(=O)(=O)N2CCOCC2)cc1` it was “inactive”; in that of `CC(C)Oc1ccc(CNC(=O)Cc2ccc(NC(=O)N3CCSc4ncccc43)cc2)cc1`, “inactive”; in that of `O=C(CCC(=O)N1CCSc2ccccc21)Nc1ccc(Cl)cc1`, “inactive”.
For `CN(C)CCNC(=O)CN1C(=O)CCn2nc(-c3cn(C)c4ccccc34)cc21`, the molecule was classed as inactive.
The same measure, in the same setting: to `O=C(NC1CCCCCC1)c1ccc(CS(=O)c2ccc(Br)cc2)o1` (stereo not given) belongs “inactive”; to `COc1ccc(C(=O)Nc2ccc(-n3nncc3-c3ccccc3)cc2)cc1OC`, “inactive”.
Consider `Cn1cc(CN(C(=O)Nc2ccc(Cl)c(Cl)c2)C2CCCCC2)c2ccccc21`, for which the outcome was inactive.
Still for that read-out and setting: to `CCCC(=O)O[C@]1(C(=O)COC(C)=O)CC[C@H]2[C@@H]3C[C@H](F)C4=CC(=O)C=C[C@]4(C)[C@@]3(F)[C@@H](O)C[C@@]21C` belongs “inactive”.
Turning to `COc1ccccc1CNC(=O)CCCn1c(=O)c2ccccc2n(CC(=O)Nc2ccc(C)cc2Cl)c1=O`, the molecule was classed as inactive.
Still for that read-out and setting: to `COc1ccc(N2C(=O)c3ccccc3C2=O)cc1` belongs “inactive”.
On the same count and under the same terms, to `COc1ccc(Cn2c(SCc3ccc(C(=O)NC4CCCCC4)cc3)nc3ccncc32)cc1` belongs “inactive”.
On the same count and under the same terms, to `COc1cc2c(NC3CCN(C)CC3)nc(N3CCN(C)CC3)nc2cc1OCCCN(C)C` belongs “inactive”.

Source of the values: PubChem BioAssay AID1845225 (National Center for Advancing Translational Sciences (NCATS), 2023).
